This is a sample that favours compounds with a hit; in the whole collection about 1.6% have one here.
KCNQ2 inh: KCNQ2 (rat) channel inhibition; O88943; CHO-K1 KCNQ2, FluxOR thallium flux, 20 min; stronger effect = lower value; B-score at 10 µM; hit rate 1.1% among 310,000; AID 2156;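 active = fluorescence ratio B-score at most minus 3 library SDs, with starting brightness B-score within 2 library SDs, cut at about -5.5 in these data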
Target sequence (O88943 whole entry, looked up): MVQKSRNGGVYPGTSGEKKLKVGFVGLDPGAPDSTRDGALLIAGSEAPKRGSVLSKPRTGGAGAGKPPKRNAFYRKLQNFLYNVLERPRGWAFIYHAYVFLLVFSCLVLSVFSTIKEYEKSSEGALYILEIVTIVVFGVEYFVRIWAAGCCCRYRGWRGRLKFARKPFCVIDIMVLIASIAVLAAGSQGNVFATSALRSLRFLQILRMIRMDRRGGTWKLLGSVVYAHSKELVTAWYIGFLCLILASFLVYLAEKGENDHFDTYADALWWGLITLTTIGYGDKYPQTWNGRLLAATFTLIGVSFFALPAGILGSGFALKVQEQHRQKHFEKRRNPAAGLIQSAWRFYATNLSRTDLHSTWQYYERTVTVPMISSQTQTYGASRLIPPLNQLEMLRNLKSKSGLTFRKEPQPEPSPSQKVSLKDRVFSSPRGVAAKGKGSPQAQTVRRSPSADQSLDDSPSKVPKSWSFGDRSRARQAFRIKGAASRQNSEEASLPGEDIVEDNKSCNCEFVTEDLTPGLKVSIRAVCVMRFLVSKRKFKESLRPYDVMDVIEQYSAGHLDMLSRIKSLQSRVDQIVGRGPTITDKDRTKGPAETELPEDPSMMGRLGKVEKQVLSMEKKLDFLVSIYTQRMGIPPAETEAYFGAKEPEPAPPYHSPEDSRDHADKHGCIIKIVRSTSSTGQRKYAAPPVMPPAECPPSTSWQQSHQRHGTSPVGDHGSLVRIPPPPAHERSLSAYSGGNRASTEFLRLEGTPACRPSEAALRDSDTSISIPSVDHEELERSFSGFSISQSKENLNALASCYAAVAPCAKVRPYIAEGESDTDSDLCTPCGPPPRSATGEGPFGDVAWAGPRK
KCNQ2 pot: KCNQ2 (rat) channel potentiation. hit rate 0.54% among 310,000. B-score at 10 µM. CHO-K1 KCNQ2, FluxOR thallium flux fluorescence; stronger effect = higher value;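 active = fluorescence ratio B-score at least 3 SD of library B-scores, with initial fluorescence B-score within 3 of them, cut at about 5.3 in these data; same plate scores as AID 2156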;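 note: B-score of peak minus minimum over baseline fluorescence ratio after K+ and Tl+ stimulus; positive B-score means potentiation of KCNQ2 with more thallium influx and brighter signal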
Large screens that a line does not name were inactive.

COc1cccc(-n2c([S-])c(C(=O)Nc3ccc(S(=O)(=O)N4CCOCC4)cc3)[n+]3cc(C(N)=O)ccc23)c1	none (no result: KCNQ2 pot)
COc1ccc(CC(=O)N/N=C(\C)c2cccc(NC(=O)C3CC3)c2)cc1	none
N#Cc1ccc(-c2nc3ccc(Br)cc3c(=O)n2O)cc1	none
N#Cc1c(N2CCN(C(=O)c3ccco3)CC2)nc(-c2ccccc2)c2c1CCCC2	KCNQ2 inh -5.63
CCN(CC)S(=O)(=O)c1ccc(N2CCOCC2)c(NC(=O)c2ccccc2F)c1	none (no result: KCNQ2 pot)
CCOC(=O)C(C)Sc1ncc(OC)c(Sc2ccc(Cl)cc2)n1 (centres undefined)	KCNQ2 inh -8
COc1ccc(S(=O)(=O)N2CCOCC2)cc1NC(=O)c1cccc(Cl)c1	none
C=CCOC(=O)/C(=C\c1cccc2ccccc12)NC(=O)c1ccccc1	KCNQ2 inh -5.8
O=C(NCCOC(=O)c1c(F)cccc1Cl)c1c(F)cccc1Cl	none (no result: KCNQ2 pot)
CCN1CCN(S(=O)(=O)c2ccc(Cl)c(C(=O)Nc3ccccc3N3CCCCC3)c2)CC1	KCNQ2 inh -5.6
O=C(NCc1cccnc1)C1CCN(S(=O)(=O)c2cc(Cl)ccc2Cl)CC1	none (no result: KCNQ2 pot)
O=C(NC(=S)N1CCc2ccccc21)c1ccccc1Br	KCNQ2 pot 14
COc1cc(C2C3C(=O)N(Cc4ccccc4)C(=O)C3ON2c2ccccc2)cc(OC)c1OC (centres undefined)	KCNQ2 inh -6.4
O=C(O)c1ccc(S(=O)(=O)c2ccc3c(c2)C(=O)N(c2ccc(O)cc2)C3=O)cc1	none
Cc1ccc(C(C)C)c(OCCCN(C)Cc2ccccc2)c1	none (no result: KCNQ2 pot)
COc1ccc(CNC(=O)CN=C2NC(=O)C(c3ccccc3)(c3ccccc3)N2)cc1	KCNQ2 inh -6.09
CN(CC(=O)Nc1c(Cl)cccc1Cl)C(=O)c1cc(-c2cccs2)nn1-c1ccccc1	none (no result: KCNQ2 pot)
Cc1ccc(C(=O)N/C(=C\c2cn(C)c3ccccc23)C(=O)NCCN2CCOCC2)cc1	none
Cc1ccc(C(=O)Nc2ccnc(-c3cccnc3)n2)cc1	none
c1ccc(Cn2nnnc2CN2CCN(c3ncccn3)CC2)cc1	none
COc1ccc(CCNCC(O)c2ccccc2)cc1 (centres undefined)	none
Cc1ccc(-n2c(C(C)C)nc3oc4ccccc4c(=O)c3c2=O)cc1	none (no result: KCNQ2 pot)
CN(C)c1ccc(/C=C/c2nc3ccccc3c(=O)n2CCO)cc1	KCNQ2 inh -6
Oc1c(Br)cc(Cl)cc1C=Nc1ccccc1Br	KCNQ2 pot 8.4
COc1ccc(N2C(=O)CS/C2=C\[N+](=O)[O-])cc1	none
Cc1cccc(NC(=O)CCC(=O)N/N=C/c2ccco2)c1	none (no result: KCNQ2 pot)
CC(C)(C)N(Cc1ccccc1)C(=O)CCc1ccccc1	KCNQ2 inh -6.6
Clc1ccc(-n2cnnn2)cc1	none
Clc1ccc(CONc2ncnc3nonc23)c(Cl)c1	KCNQ2 pot 6.9
Nc1cccnc1Oc1ccc(F)cc1	none
C=CCNC(=S)NNc1nc2c(c(=O)[nH]1)C1(CCCCC1)Cc1ccccc1-2	none (no result: KCNQ2 pot)
CC1=NN(c2ccccc2)C(=O)/C1=C/c1ccc(-c2ccc(C)c(C(=O)O)c2)o1	KCNQ2 pot 6.8
CCC(=O)NC(=S)Nc1ccc(NC(=O)COc2ccc(Cl)c(C)c2)cc1	none
CC1(C)C(=S)N(Cc2ccccc2)c2ccccc21	KCNQ2 inh -6.6
O=C(Nc1ccccc1N1CCCC1)c1cc(S(=O)(=O)N2CCOCC2)ccc1Cl	KCNQ2 inh -5.9
COc1ccc(Cn2c(/C=C/c3ccccc3)nc3ccccc32)cc1	none (no result: KCNQ2 pot)
Cc1cc(C)cc(N(C(=O)CNS(=O)(=O)c2ccccc2)C(C(=O)NCc2ccccc2)c2ccc(C)o2)c1 (centres undefined)	none (no result: KCNQ2 pot)
CCC(C)(C)NC(=O)C(c1ccc(C)o1)N(Cc1ccc2c(c1)OCO2)C(=O)c1snc(C(N)=O)c1N (centres undefined)	none (no result: KCNQ2 pot)
COc1ccc(Nc2nnc(SCC(=O)/C=C3/N(C)c4ccccc4C3(C)C)s2)cc1	none
CCN(CC(=O)Nc1ccc(C)c(S(=O)(=O)N2CCOCC2)c1)Cc1ccccc1	none
CC(C)c1ccc(OCC(=O)NCCO)cc1	none
O=C(c1nc2ccc(Cl)cn2c1CNCCc1cnccn1)N1CCCCCCC1	none (no result: KCNQ2 pot)
CC1CCCC(C)N1C(=O)CSCc1ccc(Cl)cc1 (centres undefined)	KCNQ2 inh -6.33
CC(C)Cc1nc(N2CCN(C(=O)c3ccccc3)CC2)c(C#N)c2c1CCC2	KCNQ2 inh -6.57
Clc1cccc2c1CCN(Cc1nc(-c3cnccn3)no1)C2	none
O=C(CSCc1ccc(Cl)cc1)NCCSCc1ccco1	KCNQ2 inh -6.39
Cc1oc(-c2nc3ccccc3n2C)cc1C(=O)c1ccccc1	KCNQ2 inh -6.62
Cc1sc(NC(=O)c2ccco2)c(C(=O)c2ccc(Cl)cc2)c1C	none (no result: KCNQ2 pot)
COc1cc(CN(C)c2ncnc3sccc23)ccc1OC(F)F	none
C[C@@H]1C=C(C(=O)N2CCN(Cc3ccccc3)CC2)O[C@H](OCc2ccc(CO)cc2)C1	none (no result: KCNQ2 pot)
CCN(CC)C(=S)SCC(=O)NC12CC3CC(CC(C3)C1)C2	KCNQ2 pot 8.78
CCOc1ccc(N(CC(=O)NC2CCCCC2)C(=O)CCCC(=O)Nc2ccccn2)cc1	none
CC(O)(C#CCN1CCCCC1)c1ccccc1 (centres undefined)	none
CCCN(C(=O)CCl)C1=CCCCC1	none
CC(C)(C)C(=O)Nc1cccc(-c2cc(-c3c(Cl)cccc3Cl)no2)c1	none (no result: KCNQ2 pot)
CCCCN(C(=O)c1ccc(Cl)c(S(=O)(=O)N2CCOCC2)c1)c1c(N)n(CCC)c(=O)[nH]c1=O	none
Cc1nc(SCC(=O)N2CCOCC2)c2c(=O)n(C)c(=O)n(C)c2n1	none
COC(=O)c1ccc(Cn2cnc3c(sc4nc(N5CCOCC5)c5c(c43)CCCC5)c2=O)o1	none
O=C(COC(=O)C1(c2ccccc2F)CCCC1)NCc1ccc2c(c1)OCO2	KCNQ2 inh -7.1
O=C(NCCNCc1ccc(F)cc1)c1ccco1	none
O=C(NCc1ccccc1)C(c1ccccc1)N(Cc1ccc2c(c1)OCO2)C(=O)Cc1cccs1 (centres undefined)	KCNQ2 inh -7
Cc1nc(NC(=O)c2ccccc2)sc1C1(C)CC(c2ccc(OC(F)(F)F)cc2)=NO1 (centres undefined)	none (no result: KCNQ2 pot)
COc1c(Cl)cc(Cl)cc1CNCc1ccccc1	none (no result: KCNQ2 pot)
Cc1cc(C)cc(NC(=O)CSc2nc(N)c(NC(=O)c3cccs3)c(=O)[nH]2)c1	none
CCCC1=NN2C(=N)/C(=C\c3ccc(OCCOc4ccc(NC(C)=O)cc4)c(OC)c3)C(=O)N=C2S1	none
CCOC(=O)C1CCN(C(=O)C(=O)Nc2ccc3nc4n(c(=O)c3c2)CCCCC4)CC1	none (no result: KCNQ2 pot)
CCc1nnc(SCC(=O)Nc2ccc(F)cc2)o1	none
CCOC(=O)C1(CCOC)CCN(Cc2nc(C(C)C)cs2)CC1	none (no result: KCNQ2 pot)
COc1ccc(C(=O)CCS(=O)(=O)c2ccc(C)cc2)cc1	KCNQ2 inh -6.4
Cc1cccc(NC(=O)CCNC(=O)c2ccco2)c1C	none (no result: KCNQ2 pot)
COc1ccc(Cn2nnnc2C(C(C)C)N(Cc2ccco2)Cc2cccs2)cc1 (centres undefined)	none (no result: KCNQ2 pot)
O=C(Nc1cc(Cl)cc(Cl)c1)C(c1ccccc1)N1CCCCC1 (centres undefined)	KCNQ2 inh -6.41
COc1cc(Cl)c(C)cc1NC(=O)CNC(C)c1ccccc1OC (centres undefined)	KCNQ2 inh -5.8
O=C(CCOc1ccccc1)Nc1ccnn1C1CCN(C(=O)CCC(F)(F)F)CC1	none (no result: KCNQ2 pot)
COc1ccc(S(=O)(=O)N(CC(N)=O)C2CCCCC2)cc1Cl	KCNQ2 inh -5.7
CC(C)[C@H](NC(=O)NC1CCCc2ccccc21)C(=O)O (some centres undefined)	none (no result: KCNQ2 pot)
Cc1ccc(S(=O)(=O)NC2c3cccc4cccc(c34)C2Sc2nc(C)cc(C)n2)cc1 (centres undefined)	KCNQ2 inh -6.4
CSc1cc(C)c(OCC(=O)Nc2c(C)nn(C)c2C)c(C)c1	none
O=S(=O)(c1cccc(F)c1)N1CCc2sccc2C1c1ccc(OC(F)(F)F)cc1 (centres undefined)	KCNQ2 inh -5.9
CCOC(=O)c1ccccc1NC(=O)CSc1nnc(COc2ccccc2)n1CC	KCNQ2 inh -6.41

Screens as filed in PubChem.
